Bioassay records deposited in PubChem by The Scripps Research Institute Molecular Screening Center.
Shown are actives, neighbours in structure and some others; about 3.5% of the full set was active somewhere.
MITF primary – MITF inhibitors, primary screen, biochemical, AlphaScreen, human; 650,000 tested, 0.91% active; AlphaScreen MITF homodimerization, bead proximity signal; Microphthalmia-associated transcription factor (Homo sapiens), O75030; inhibition, % at 2.6 µM; in the data active = inhibition above about 50%;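 also: 0% = vehicle wells with protein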
TEAD-YAP inh – TEAD-YAP interaction inhibition, primary screen, TEAD-YAP interaction inhibitor project, luminescence, HEK-TIYL cells; TEAD-Gal4/YAP UAS-luciferase luminescence; AID 1259422, 2018; inhibition, % at 9.12 µM; 640,000 tested, 1.4% active; in the data active = inhibition above about 32%;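 also: 0% = median of test compound wells and 100% = reference inhibitor wells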
FBW7 act – FBW7 E3 ligase activators, primary screen, biochemical, AlphaScreen, human; F-box/WD repeat-containing protein 7 (Homo sapiens), Q969H0; AlphaScreen FBW7–phospho-cyclin E peptide binding, activator screen; normalized activity (activation), % at 26.1 µM; 650,000 tested, 0.13% active; AID 1259310, 2017; in the data active = normalized activity above about 1.9%;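 also: purified mutant Fbw7 with reduced substrate affinity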
GPR151 activ – activators of human GPR151, primary screen, cell-based, PathHunter beta-arrestin, luminescence; G-protein coupled receptor 151 (Homo sapiens), Q8TDV0; PathHunter beta-arrestin GPR151 cells; activation, % at 11.2 µM; 650,000 tested, 1% active; in the data active = activation above about 4.9%;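 also: 0% = median of compound wells and 100% = cells with positive control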
Target sequence (Q8TDV0 whole entry, looked up): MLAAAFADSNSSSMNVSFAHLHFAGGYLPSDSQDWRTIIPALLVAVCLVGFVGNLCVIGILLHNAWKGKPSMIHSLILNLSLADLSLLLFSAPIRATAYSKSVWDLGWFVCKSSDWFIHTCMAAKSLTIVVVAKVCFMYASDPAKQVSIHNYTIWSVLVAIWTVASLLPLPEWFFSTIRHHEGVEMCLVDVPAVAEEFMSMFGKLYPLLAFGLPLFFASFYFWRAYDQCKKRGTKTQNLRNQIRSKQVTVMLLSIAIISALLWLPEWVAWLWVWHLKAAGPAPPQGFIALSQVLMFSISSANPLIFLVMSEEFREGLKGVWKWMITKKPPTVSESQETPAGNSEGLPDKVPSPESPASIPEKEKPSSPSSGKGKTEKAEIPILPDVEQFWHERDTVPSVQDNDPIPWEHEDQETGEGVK
Numbers without * were called inactive.

SMILES | MITF primary | TEAD-YAP inh | FBW7 act | GPR151 activ
COc1ccc(NC(=O)c2ccc(C)cc2Cl)cc1 | 48 | 73* | 0 | -5
Cc1nc2scc(C)n2c1C(=O)N1CC(C)CC(C)C1 (centres undefined) | -3 | 0 | 0 | 1
COc1ccc(CCNc2nc(-c3cccs3)ncc2C)cc1 | 10 | 44* | 0 | 2
Cc1cc(NCCN(C(C)C)C(C)C)nc(NCCN2CCOCC2)n1 | -3 | 4 | 0 | 0
O=C(COc1ccc(S(=O)(=O)NC2CCCCC2)cc1)NC1CCCCCC1 | 4 | 35* | 1 | 1
Cc1ccc(C2CC(c3ccc(F)cc3)=NN2c2ccccc2)o1 (centres undefined) | -22 | -2 | 1.9* | 0
CC(=O)c1ccc(N2CCN(Cc3ccc(C)s3)CC2)cc1 | 36 | -1 | 0 | 1
COc1ccc(C(=O)N/C(=C/c2ccc([N+](=O)[O-])cc2)C(=O)Nc2ccc(C)cc2C)c(Cl)c1 | 0 | -5 | 0 | -1
O=C(Nc1ccccc1C(=O)N/N=C/c1ccncc1)c1ccccc1 | -3 | 41* | 0 | -2
Cc1ccccc1C(=O)Nc1ccc2nc(NC(=O)c3ccccc3C)sc2c1 | 7 | 55* | 0 | 1
NC(=O)c1ccccc1Nc1ccnc(Nc2ccc(N3CCNCC3)cc2)c1 | 8 | 4 | -1 | 0
O=C(Nc1ccccc1Oc1ccccc1)c1ccc(S(=O)(=O)N2CCc3ccccc3C2)cc1 | -1 | 2 | 0 | 0
CCOC(=O)CCn1c(=O)c2c(nc3n(-c4ccc(F)cc4)c(C)c(C)n23)n(C)c1=O | 13 | -3 | 0 | 0
CN(C)CCOC(=O)c1ccccc1Br | -20 | 10 | 0 | 0
COc1ccc(N2C(N)=C(C#N)C(c3cc(OC)c(OC)c(OC)c3)C3=C2CCCC3=O)cc1 (centres undefined) | 8 | 54* | 0 | 1
O=C(NNc1nc2ccccc2s1)Nc1ccccc1 | -2 | -36 | 0 | -1
COc1ccc(CN2CCN(C(=O)c3cccc(OC)c3)CC2)cc1 | 27 | 6 | 0 | 1
O=C(Cn1nnc2ccccc21)N/N=C/c1cc([N+](=O)[O-])ccc1O | 73* | 9 | 0 | 0
O=C(NCCN1Cc2ccccc2OC(c2ccccc2)C1)c1cccc2nccnc12 (centres undefined) | 10 | 0 | 0 | 0
Cc1ccc(C(=O)Nc2ccc(O)cc2C(=O)O)cc1 | 22 | 12 | 0 | -6
COc1ccc(NCc2ccc(O)c3ncccc23)cc1 | 73* | -9 | -2 | 0
CCOc1ccc(C2CC(=O)c3c([nH]c(C(=O)OC)c3C)C2)cc1OC (centres undefined) | 13 | -12 | 0 | 0
N#CC1=C(N)Oc2c(ccc3ccccc23)C1c1cccc(F)c1 (centres undefined) | 0 | 5 | 1 | 0
c1ccc(-c2cnc3ccc(NCc4ccc5c(c4)OCO5)nn23)cc1 | 2 | 4 | 0 | 0
Cc1nnsc1C(=O)Nc1ccccc1Br | 5 | -4 | 0 | 0
SMILES | MITF primary | TEAD-YAP inh | FBW7 act | GPR151 activ
O=C(Nc1ccc(Cc2ccncc2)cc1)c1ccc(Cl)cc1Cl | 5 | 38* | 0 | -1
COc1ccc(/C=C2/C(=O)NC(=O)N(Cc3ccccc3)C2=O)cc1OC | 14 | 2 | 0 | 0
OCCC1CN(Cc2cc(F)cc(F)c2)CCN1Cc1ccccc1F (centres undefined) | 15 | 3 | 0 | 0
COc1ccc(-c2nc(NC3CCN(Cc4ccccc4)CC3)c3ncn(C(C)C)c3n2)cn1 | 0 | 19 | 0 | -1
CCc1ccc(S(=O)(=O)Nc2cccc(N3CCCS3(=O)=O)c2)cc1 | 15 | 33* | 0 | 1
CCC(=O)Nc1sc2c(c1-c1nc3ccccc3s1)CCN(CC)C2 | 6 | 54* | 0 | 2
Oc1ccc(Br)cc1CN1CCN(CC2CC3C=CC2C3)CC1 (centres undefined) | 39 | 3 | 0 | 0
CCS(=O)(=O)N1CCN(Cc2ccc(OC)c(OC)c2)CC1 | 50 | 1 | 0 | 0
Cc1cc2nccc(NC(=O)CSc3ccccc3)n2n1 | -12 | 4 | 2.1* | 3
